Assay outcomes as filed in PubChem.
In the library only some 4% were active in any assay of this set; here they are far more common.
TWEAK Fn14 block = blocks TWEAK-Fn14 interaction in a reporter cell assay; TWEAK-stimulated Fn14 reporter cells, luciferase luminescence, 8 h; inhibition, % at 10 µM; 2% of 360,000 active; AID 1159606; in the data active = inhibition above about 50%
CF NFkB inh = blocks PAF-induced NF-kB reporter in cystic fibrosis cells; inhibition, % at 5 µM; 0.86% of 360,000 active; AID 588850; KKLEB NF-kB-GFP reporter, GFP fluorescence overnight;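 active = at least 50% inhibition at 5 µM, scaled per plate between neutral and stimulator controls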;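 note: PAF is a Pseudomonas aeruginosa culture filtrate used as stimulus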
KKLEB tox = reduces viability of KKLEB cystic fibrosis airway cells; KKLEB CF airway cells viability, ATPlite luminescence, overnight; hits give low values; cells stimulated with P. aeruginosa culture filtrate; activity change (cytotoxicity), % at 5 µM; 0.36% of 360,000 active; AID 602141;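 active = corrected activity change at or below -50% at 5 µM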
HIF-2a inh = blocks HIF-2a reporter activity; 786-0 RCC cells HIF-2a reporter, luciferase luminescence, overnight; inhibition, % at 18.8 µM; 0.72% of 360,000 active;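 active = inhibition of the luminescence signal of 40% or more relative to plate controls, in a single-dose primary screen at 18.75 µM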
Peg3 prom inh = reduces Peg3 promoter-driven luciferase expression in HeLa; HeLa PEG-Prom luciferase reporter, luminescence, overnight; inhibition, % at 20 µM; 1.7% of 360,000 active; AID 588405;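 active = inhibition of at least 50% at 20 µM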
TROY NFkB inh = blocks TROY-dependent signaling in reporter cells | 0.98% of 360,000 active | Q293 LMP1-TROYcd NF-kB luciferase reporter, 4 h | inhibition, % at 10 µM;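 active = compounds whose plate-normalised and pattern-corrected inhibition of the luciferase reporter signal at the single screening dose is 50% or more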
Of the large screens only hits and unclear results are named; the others gave an inactive call.

CS(=O)(=O)N(CC(=O)N1CCN(c2cccc(Cl)c2)CC1)C1CCCCC1	TWEAK Fn14 block 67
COc1ccc(C=C2C(=O)c3ccccc3C2=O)cc1O	none
COc1cc(-c2nc(-c3ccc4c(c3)-c3ccccc3S4(=O)=O)c(-c3ccccc3)[nH]2)cc(OC)c1O	TWEAK Fn14 block 59
COc1ccc(C(=O)O/N=C(\N)c2ccccn2)c(OC)c1	TWEAK Fn14 block 88, TROY NFkB inh 73
O=c1oc(-c2ccccc2)cc2ccccc12	none
O=C(COC(=O)c1ccccc1-n1cnnn1)c1ccc(Br)cc1	TWEAK Fn14 block 72, TROY NFkB inh 62
COc1ccc(CNC(=O)c2cccc3c(-c4cccc(C(N)=O)c4)coc23)cc1OC	TWEAK Fn14 block 90.8, TROY NFkB inh 63.5
Cc1cc(NC(=O)C2CC(=O)N(c3cccc(C)c3C)C2)no1 (centres undefined)	none
CC(C)Cc1cc(C(=O)Nc2cccc(O)c2)no1	TWEAK Fn14 block 65
O=C(NOCc1ccccc1)c1ccc(Cl)cc1Cl	TWEAK Fn14 block 82
CN(C)c1ccc(/C=C/c2ccc3ccccc3[n+]2C)cc1	TWEAK Fn14 block 64.5, TROY NFkB inh 62.8
COc1ccc(C2(C#N)CCC(=O)N2c2ccccc2)cc1 (centres undefined)	TROY NFkB inh 51.7
O=C(CCCN1C(=O)/C(=C/c2cccs2)SC1=S)NNC(=O)c1ccc(F)cc1	HIF-2a inh 46
Cc1ccc(S(=O)(=O)N2[C@@H](c3ccc(C(C)(C)C)cc3)C(C(=O)O)=CC[C@H]2c2ccc(Cl)c(Cl)c2)cc1	none
O=C(Nc1ccc(NC(=O)c2cc3ccccc3o2)cc1)c1ccc2c(c1)OCCO2	Peg3 prom inh 78
COc1ccc2nc(NC(=O)c3ccccc3C(=O)O)sc2c1	none
CC(=O)Nc1ccc(S(=O)(=O)N2CCC(c3nnc(-c4ccc(C)cc4)o3)CC2)cc1	none
O=C(COC(=O)c1ccccc1-n1cnnn1)c1ccccc1	none
C[C@@H]1CN([C@H](C)CO)C(=O)c2cc(Br)cnc2O[C@@H]1CN(C)C(=O)CC1CC1	none
COc1ccc(NC(=O)C2=Cc3ccccc3OC2)cc1	TWEAK Fn14 block 52
N=c1oc2cc(O)ccc2cc1C(=O)Nc1nc2ccccc2s1	TWEAK Fn14 block 53, TROY NFkB inh 50
Nc1c(C(=O)NCc2ccco2)c2nc3ccccc3nc2n1CCc1ccc(F)cc1	TROY NFkB inh 64.3
O=C(Nc1nnc(CCS(=O)(=O)c2ccc(Br)cc2)s1)c1ccc([N+](=O)[O-])cc1	TWEAK Fn14 block 51.1
CC(=O)NCCC(=O)N1CCCC(N2CCN(c3cccc(Cl)c3)CC2)C1 (centres undefined)	none
N/C(=N\OC(=O)c1ccccc1Cl)c1ccc(Cl)cc1	none
Cc1ccc(NC(=O)/C(C#N)=C/c2cc(C)n(-c3ccc(N4CCOCC4)c([N+](=O)[O-])c3)c2C)c(C)c1	TWEAK Fn14 block 54
CCOc1ccccc1OCCCC(=O)Nc1ccc(Cl)c(S(=O)(=O)N2CCOCC2)c1	none
O=C(NCc1cccc(Cl)c1)c1ccc2ccccc2n1	none
CCOc1nc(N2CCCCC2)nc(-n2cc(-c3ccccc3)nn2)n1	TWEAK Fn14 block 71.6 (no result: TROY NFkB inh)
O=C(Nc1cccn(Cc2c(Cl)cccc2Cl)c1=O)c1ccc(Cl)cc1Cl	TWEAK Fn14 block 64
NS(=O)(=O)c1ccc(N=Nc2c[nH]c(=O)c(O)c2)cc1	HIF-2a inh 41
COc1ccc(CNC(=O)C2CCC(=O)N(CCCN3CCCC3=O)C2)cc1 (centres undefined)	none
CCc1ccc(OCC(O)CN2CCC(CN3C(=O)c4cccc5cccc(c45)C3=O)CC2)cc1 (centres undefined)	Peg3 prom inh 109
OCCCn1c(CCNc2nc(-c3ccc(Cl)cc3)cs2)nc2cc(C(F)(F)F)ccc21	none
CC(=O)c1ccc(NC(=O)Nc2ccc(Cl)cc2)cc1	none
C=CCc1cccc(/C=N/NC(=O)CCCNc2ccc(C)cc2)c1O	none
COc1cc(CNCc2ccccc2Cl)ccc1OCC(=O)NC1CCCCC1	TWEAK Fn14 block 86
COc1ccccc1-c1nc(SCC(=O)N2CCC(C(N)=O)CC2)n[nH]1	none
CCOc1ccc2nc(SCC(=O)NCc3ccc(S(N)(=O)=O)cc3)[nH]c2c1	none
COc1ccc(CCN2C(=O)CSC2=Nc2ccc(C(C)C)cc2)cc1OC	TWEAK Fn14 block 58
COc1cc(/C=C2\C(=O)ON=C2c2ccccc2)cc(Br)c1O	HIF-2a inh 51.3, Peg3 prom inh 51.3
CC(C)Oc1ccc(C(=O)Nc2ccc(S(=O)(=O)N3CCN(C)CC3)cc2)cc1	none
COc1cc(OC)cc(C(=O)NNC(=O)CCC(=O)c2cc(C)sc2C)c1	none
COc1ccccc1-n1c(=O)c(C#N)c(-c2ccc([N+](=O)[O-])cc2)c2cc(C(=O)c3cc(F)ccc3O)cnc21	none
CC(=O)Nc1ccccc1N(CC(O)Cn1c2ccccc2c2ccccc21)S(=O)(=O)c1ccc(C)cc1 (centres undefined)	TWEAK Fn14 block 53
O=C1CCN(Cc2ccccc2)C=C1c1ccc(Br)cc1	none
Nc1ccc(C(=O)N/N=C/c2sc(N3CCOCC3)nc2-c2ccccc2)cc1	none
O=C(Cc1csc(Nc2nc(=S)[nH]c3ccccc23)n1)N1CCN(c2cccc(Cl)c2)CC1	Peg3 prom inh 82
O=C1N=C(N2CCCC2)S/C1=C\C=C\c1ccccc1	TWEAK Fn14 block 77, TROY NFkB inh 72
C[C@H]1COc2cccc(N3CCSCC3)c2S(=O)(=O)N1	none (no result: CF NFkB inh, KKLEB tox, Peg3 prom inh)
Cc1c(CNCC(C)c2ccccc2)c(C(=O)O)c(C)n1Cc1ccccc1 (centres undefined)	none
CC(O)c1nc2ccccc2n1C/C=C/c1ccccc1 (centres undefined)	none
CC(C)N1CCc2c(sc(NC(=O)c3ccc(C(=O)c4ccccc4)cc3)c2C(N)=O)C1	Peg3 prom inh 59
CC1CCCCC12NC(=O)N(CC(=O)OCC(=O)N(C)C1CCCCC1)C2=O (centres undefined)	none
CC(NCCCOc1cccc2ccccc12)c1ccccc1 (centres undefined)	Peg3 prom inh 94.0
COc1ccc(-c2nnc(SCc3csc(N)n3)n2C)cc1	none
O=C(/C=C/Sc1ccccc1)c1ccccc1	TWEAK Fn14 block 90.4, Peg3 prom inh 78.6
CC1CCN(CCCNC(=O)c2cc3c(Cl)nc4ccccc4c3s2)CC1	Peg3 prom inh 53
Cc1c(CNCCCc2ccccc2)c(C(=O)O)c(C)n1Cc1ccccc1	TROY NFkB inh 52
O=C(NC1CCS(=O)(=O)C1)c1cccc(Cl)c1 (centres undefined)	none
Cc1cc(C)n2c(Nc3ccc4c(c3)OCCO4)c(CC(C)C)nc2n1	none (no result: CF NFkB inh, KKLEB tox, Peg3 prom inh)
Cc1ccc(NC(=O)CNC(=O)C2CCCCC2)nc1	none
Cc1ccc(C(NC(=O)NC(C)c2ccccc2)C(Cl)(Cl)Cl)cc1F (centres undefined)	TWEAK Fn14 block 55, TROY NFkB inh 58
CC(=O)c1ccc2c(c1)OCCOCCOCCOCCOCCO2	TWEAK Fn14 block 87
COc1ccc(C(=O)O/N=C(\C)c2ccccc2)cc1	TROY NFkB inh 69
Cc1ccc(NC(=O)c2ncn(CC(=O)NCc3ccccc3)n2)cc1C	none
CC(=O)c1ccccc1OCC(O)CN1CCN(CCN2C(=O)c3cccc4cccc(c34)C2=O)CC1 (centres undefined)	none
Cc1c(C(=O)NCCN2C(=O)S/C(=C\c3cccnc3)C2=O)cccc1[N+](=O)[O-]	none
CC(=O)COc1ncn(-c2ccccc2)n1	TWEAK Fn14 block 87 (no result: TROY NFkB inh)
CCOC(=O)c1c(-c2ccccc2)nnn1-c1nc(OCC)nc(N2CCCCC2)n1	TWEAK Fn14 block 52.5, Peg3 prom inh 52.7
